Bioassay records from PubChem BioAssay.
MK inhibit: inhibitors of Streptococcus pneumoniae mevalonate kinase; purified MK, PK/LDH-coupled NADH absorbance 340 nm; inhibition, % at 10 µM; 0.48% of 65,000 active; AID 555;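 active = ranked among the strongest by inhibition in the single 10 µM screen, a fixed top-ranked set picked for dose follow-up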
NADH coupling: inhibition of NAD/NADH coupling enzymes, library profiling; IC50, µM (series often up to 10 µM); AID 774; 0.02% of 65,000 active; coupled PK/LDH NADH assays, four targets;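 active = single-dose screening hits from any of four coupled enzyme assays that gave an IC50 when retested across doses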;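 also: the DPM-DC format reads NADH fluorescence rather than 340 nm absorbance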
PMK inhibit: inhibitors of Streptococcus pneumoniae phosphomevalonate kinase; AID 539; inhibition, % at 10 µM; 0.49% of 65,000 active; purified PMK, PK/LDH-coupled NADH absorbance 340 nm;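 active = top-ranked compounds by inhibition in the single 10 µM screen, taking a fixed number of the strongest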
Fluor 339 460: intrinsic fluorescence of library compounds, ex339/em460 – biochemical, MLSMR library, data from DPM-DC assay, artefact control, profiling panel; 5.5% of 65,000 active; fluorescence fold increase at 10 µM; compound autofluorescence, ex339/em460 nm, NADH buffer; active compounds read high; 1 = no-compound wells, NADH background; AID 709;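 active = at 10 µM, mean starting fluorescence two-fold or more over control wells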;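 also: signal is the first read of a kinetic run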
Spn DPM-DC inh: blocks S. pneumoniae diphosphomevalonate decarboxylase; calls only at 10 µM; 0.49% of 65,000 active; AID 556; purified DPM-DC, PK/LDH coupled NADH fluorescence;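 active = the 320 compounds with the highest percent inhibition in the single-dose primary screen, excluding strongly autofluorescent ones, cut at about 32% in these data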;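 also: kinetic rate of NADH fluorescence loss reporting ADP formed by the decarboxylase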
Abs 340nm: compounds absorbing at 340 nm. compound absorbance at 340 nm, fold over control. fold change at 10 µM. 65,000 tested, under 10 active. AID 708;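 active = at 10 µM dose, initial 340 nm absorbance at least 2 fold that of control wells; inactive = change under 2 fold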;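 also: initial absorbance extrapolated from kinetic A340 decline of NADH oxidation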
Of the large screens only hits and unclear results are named; the others gave an inactive call. This is a sample that favours compounds with a hit; in the whole collection about 6.3% have one here.

COC(=O)c1nc(-c2ccc(C)cc2)oc1N(C)C	Fluor 339 460 5 (not shown: Spn DPM-DC inh)
CN1CCN(C(=O)Nc2cccc3ccccc23)CC1	Fluor 339 460 2.1 (not shown: Spn DPM-DC inh)
CCOc1ccc(-n2c(SCC(N)=O)nc3c(c2=O)SCC3)cc1	none
CC1=C(C)C(=O)NC(Nc2nc(C)c3cc(C)cc(C)c3n2)N1 (configuration not stated)	none
O=C1CCC(C(=O)N(c2ccccc2)C2(C(=O)NC3CCCCC3)CCCCC2)N1 (configuration not stated)	none
CCOC(=O)CNC(=O)Cn1cnc2c(nnn2-c2cccc(Cl)c2)c1=O	none
COc1cccc(N2CCN(C3CC(=O)N(c4ccc(F)c(Cl)c4)C3=O)CC2)c1 (configuration not stated)	none
O=C(NCN1C(=O)C2C3C=CC(C3)C2C1=O)Nc1nccs1 (configuration not stated)	none
COc1ccc(-c2c(C)oc3c(CN4CCN(CCO)CC4)c(O)ccc3c2=O)cc1OC	Fluor 339 460 3.85 (not shown: Spn DPM-DC inh)
COC(=O)c1cc(=O)nc2sccn12	PMK inhibit 27.0
Cc1cc(NC(=O)c2noc3c2CCCC3)n(-c2ccccc2)n1	none
Cc1ccc2cc3c(NC(=O)c4ccco4)nn(CC(C)C)c3nc2c1	Fluor 339 460 3.9 (not shown: Spn DPM-DC inh)
COC(=O)c1c(N)n(-c2ccc(N3CCOCC3)cc2)c2nc3ccccc3nc12	none
Nc1c(C(=O)NCCN2CCOCC2)c2nc3ccccc3nc2n1-c1ccccc1	Fluor 339 460 3.9 (not shown: Spn DPM-DC inh)
CS(=O)(=O)Nc1ccccc1C(=O)NC1CC2CCC1C2 (configuration not stated)	Fluor 339 460 3.8 (not shown: Spn DPM-DC inh)
Cc1ccc(-c2c(C#N)c(N)nc3c2CCCCCC3)o1	Fluor 339 460 2.2 (not shown: Spn DPM-DC inh)
CCOC(=O)c1cn(CC)c2cc(N3CCOCC3)c(F)cc2c1=O	Fluor 339 460 2.3 (not shown: Spn DPM-DC inh)
CCn1nc(NC(=O)c2ccncc2)c2cc3ccccc3nc21	none
N#Cc1c2c(c(N3CCN(c4ccccn4)CC3)n3c1nc1ccccc13)CCC2	none
C=CCOC(=O)C1CC=CCC1C(=O)Oc1ccc(F)cc1F (configuration not stated)	none
COc1cc(-c2cc(C(F)(F)F)n3ncc(C(=O)O)c3n2)cc(OC)c1OC	none
O=C1Nc2ccccc2C12Nc1ccccc1-c1nc3ccccc3n12 (configuration not stated)	none
CN1CCN(CCCN2c3ccccc3Sc3ccc(C(F)(F)F)cc32)CC1	none
O=C(CN1C(=O)c2cccc3cccc1c23)N1CCN(c2ccccc2)CC1	none
CCN1CCN(Cc2ccc(NC(=O)Nc3ccc(SC)cc3)cc2)CC1	none
CCOc1ccc(N2C(=O)CC(n3nc(C)cc3C)C2=O)cc1 (configuration not stated)	none
COc1cc(CN2CCC(C(=O)N3CCN(c4ccccc4F)CC3)CC2)cc(OC)c1OC	none
O=C(c1ccccc1)c1nnc(-c2ccccc2F)o1	none
c1ccc2c(c1)CCOC2CNCCCN1CCCCC1 (configuration not stated)	none
COc1cc(OC)cc(-c2cc3nc4c(c(N5CCN(c6cnccn6)CC5)n3n2)CCCC4)c1	Fluor 339 460 2.8
COc1ccc(NC(=O)c2oc3ccccc3c2NC(=O)C2CC2)cc1	none
COc1ccccc1-c1c(C)oc2c(CN3CCN(CCO)CC3)c(O)ccc2c1=O	Fluor 339 460 3.92 (not shown: Spn DPM-DC inh)
COc1cccc(-c2cc3nc(-c4ccccc4)cc(N4CCC5(CC4)OCCO5)n3n2)c1	Fluor 339 460 2.1 (not shown: Spn DPM-DC inh)
COc1ccccc1NC(=O)NCCCN1CCN(c2cccc(Cl)c2)CC1	none
COc1ccc(CCNCc2csc3nc4ccccc4n23)cc1OC	none
N#Cc1c(N)nc(SCC(=O)NCCc2ccccc2)c(C#N)c1-c1cccs1	Fluor 339 460 2.31 (not shown: Spn DPM-DC inh)
COc1ccc(S(=O)(=O)N2CCN(C(=O)COc3ccc4c(C)cc(=O)oc4c3)CC2)cc1	Fluor 339 460 2.56
c1ccc2c(c1)OCC(c1nnc3sc(-c4ccc5c(c4)OCO5)nn13)O2 (configuration not stated)	Fluor 339 460 2.6
N#Cc1cc2c(nc1SCC(=O)Nc1nccs1)CCCCC2	none
Cc1cc(C)c2nc(N3CCCN(C(=O)c4cnccn4)CC3)c(C#N)cc2c1	none
O=C(Cc1c(C(=O)O)[nH]c2ccc(Cl)cc12)Nc1ccc2c(c1)OCCO2	none
Cc1cccc2cc(CN(CCN3CCOCC3)C(=O)Nc3ccccc3F)c(=O)[nH]c12	none
NC(=O)c1cnn2c(C(F)(F)F)cc(-c3ccc(F)cc3)nc12	Fluor 339 460 2.1
CC1CN(S(=O)(=O)c2ccc(C(=O)Nc3nnc(-c4ccc5c(c4)CCCC5)o3)cc2)CC(C)O1 (configuration not stated)	Fluor 339 460 2.1 (not shown: Spn DPM-DC inh)
CC(=O)c1c(C)nc2nonc2c1N	Fluor 339 460 2.01
COc1cccc(OCCOc2c(OC)cccc2OC)c1	none
COC(=O)c1c(C#N)c(N)nc2c1CCCC2	Fluor 339 460 3.8 (not shown: Spn DPM-DC inh)
COC(=O)c1cc(COc2ccc3c4c(c(=O)oc3c2)CCCC4)c(C)o1	Fluor 339 460 2.2 (not shown: Spn DPM-DC inh)
Cc1n[nH]c(=S)n(/N=C/c2ccccn2)c1=O	PMK inhibit 43.0
COc1ccc(-c2cn3cccnc3n2)cc1NC(=O)c1ccc(Br)o1	Fluor 339 460 5.3 (not shown: Spn DPM-DC inh)
CCOc1ccccc1C(=O)N(CN1CCCC1=O)c1cccc(Cl)c1	none
COc1ccc(NC(=O)c2nc[nH]c2C(=O)Nc2ccccc2C)cc1	Fluor 339 460 3.24
COC(=O)CC1SC(=O)NC1=Nc1ccccc1 (configuration not stated)	Spn DPM-DC inh active
CCOC(=O)c1sc2c(c1C)C(c1cccs1)C1=C(CCCC1=O)N2 (configuration not stated)	Fluor 339 460 4.79 (not shown: Spn DPM-DC inh)
COCCCn1c2nc3ccccc3nc2c2c(=O)n(Cc3ccccc3Cl)cnc21	Fluor 339 460 2.87
COC(=O)CC(=O)CSc1nc2c(cc1C#N)CCC2	Fluor 339 460 3.8 (not shown: Spn DPM-DC inh)
COc1ccc(-c2ccc(-c3noc(-c4ccc(OC)c(OC)c4)n3)c(OC)n2)cc1	Fluor 339 460 3.87 (not shown: Spn DPM-DC inh)
CCCCCn1c(CN2CCN(C)CC2)nc2c1c(=O)n(C)c(=O)n2C	none
O=C(CC1(O)C(=O)Nc2ccccc21)c1cccnc1 (configuration not stated)	none
CC(C)c1cc(N2CCN(C(=O)c3ccco3)CC2)n2c(nc3ccccc32)c1C#N	Fluor 339 460 2.1 (not shown: Spn DPM-DC inh)
COc1ccc(N2C(=O)CSC23CCCCC3)cc1	none
Cc1ccc2[nH]c(=S)cc(C)c2c1	none
